This passage reports Potency results from PubChem BioAssay (Tox21).

Records with an inconclusive call do not appear. The source made the active and inactive calls. Unless noted, the call rests on the fitted dose curve; in most records, active means well fitted curve in the direction sought with a large enough effect in the repeat runs; inconclusive means weak or mixed curves; inactive means no such curve, though single readings can be large; an effect the other way counts as inactive or inconclusive.

The nature of assay [1]: qHTS RealTime-Glo MT Cell Viability Assay in HEK293 cells - 0 hour (AID 1224880). Further: top concentration of the series differs between compounds; nearly all actives have a fitted effect of over 45% in size. The gist of the method:
(§1)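 Viable HEK293 cells reduce a cell-permeant prosubstrate; the product diffuses out and is consumed by NanoLuc in the medium to give light. Compounds went in after a 5 h incubation and plates were read over the treatment course.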
On the technique in general: In qHTS, concentration-response curves come from the screen itself.

Assay [2] in a line: A CellTox Green Cytotoxicity Assay to monitor cytotoxicity in HEK293 cells - 32 hour (AID 1224881). Further: nearly all actives have a fitted effect of over 40% in size. Further: potency means the concentration at half of the fitted maximal effect. In short, it runs like this:
(§2)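 Fluorescence intensity, read at 0, 8, 16, 24, 32 and 40 h of compound treatment, reflected dye binding to DNA of dead HEK293 cells; compounds (23 nL, DMSO) were added 5 h after plating cells with reagent.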

The nature of assay [3]: A CellTox Green Cytotoxicity Assay to monitor cytotoxicity in HepG2 cells - 0 hour (AID 1224882). Further: nearly all actives have a fitted effect of over 35% in size. Further: potency means the concentration at half of the fitted maximal effect. In short, it runs like this: (§3)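 Using 1536-well format, dye-containing HepG2 suspension was seeded, allowed 5 h at 37 C/5% CO2, dosed by pintool with compounds, positive and negative controls, and imaged for fluorescence across 40 h.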
A short description of assay [4]: A CellTox Green Cytotoxicity Assay to monitor cytotoxicity in HepG2 cells - 32 hour (AID 1224883). Further: nearly all actives have a fitted effect of over 50% in size. Further: potency means the concentration at half of the fitted maximal effect. In short, it runs like this:
as §3

Assay [5] is described as follows: A CellTox Green Cytotoxicity Assay to monitor cytotoxicity in HEK293 cells - 8 hour (AID 1224884). Further: nearly all actives have a fitted effect of over 35% in size. Further: potency means the concentration at half of the fitted maximal effect. In short, it runs like this: as §2
Assay [6] can be described thus: qHTS RealTime-Glo MT Cell Viability Assay in HepG2 cells - 16 hour (AID 1224885). Further: nearly all actives have a fitted effect of over 50% in size. The gist of the method: (§4)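 HepG2 cells (600/well) were dispensed with RealTime-Glo reagents, incubated 5 h at 37 °C, then treated with compounds in DMSO for up to 40 h. Nonlytic NanoLuc luminescence reflecting viable cells was read at each stated time point.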
Assay [7] in a line: qHTS RealTime-Glo MT Cell Viability Assay in HEK293 cells - 24 hour (AID 1224886). Further: nearly all actives have a fitted effect of over 50% in size. Further: potency means the concentration at half of the fitted maximal effect. The gist of the method: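 HEK293 cells seeded with NanoLuc/prosubstrate reagent, rested 5 h at 37 C, then dosed and kept at 37 C up to 40 h. Nonlytic real-time luminescence from viable cells read at 0, 8, 16, 24, 32 and 40 h.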
Assay [8] can be described thus: A CellTox Green Cytotoxicity Assay to monitor cytotoxicity in HEK293 cells - 16 hour (AID 1224888). Further: nearly all actives have a fitted effect of over 35% in size. Further: potency means the concentration at half of the fitted maximal effect. In short, it runs like this:
as §2

Assay [9] can be described thus: qHTS RealTime-Glo MT Cell Viability Assay in HepG2 cells - 0 hour (AID 1224889). Further: nearly all actives have a fitted effect of over 50% in size. In short, it runs like this:
as §4

Assay [10] is described as follows: A CellTox Green Cytotoxicity Assay to monitor cytotoxicity in HepG2 cells - 8 hour (AID 1224890). Further: nearly all actives have a fitted effect of over 45% in size. Further: potency means the concentration at half of the fitted maximal effect. In short, it runs like this:
as §3

Assay [11] in a line: qHTS assay to identify small molecule antagonists of the estrogen receptor alpha (ER-alpha) signaling pathway using the BG1 cell line in the presence of 0.1 nM 17-beta-estradiol - cell viability counter screen (AID 1259241). Further: nearly all actives have a fitted effect of over 40% in size. In short, it runs like this:
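Cells were plated and left 24 hr, compounds in DMSO were pinned in, 17beta-estradiol was added to 0.1 nM final, and after 22 hr CellTiter-Fluor reagent was added for 30 min before fluorescence was read.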

Assay [12] in a line: qHTS assay to identify small molecule antagonists of the androgen receptor (AR) signaling pathway using the MDA cell line in the presence of 0.5 nM R1881 - cell viability counter screen (AID 1259242). Further: nearly all actives have a fitted effect of over 45% in size. In short, it runs like this: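 Viability of MDA-kb2 cells was multiplexed with the luciferase AR readout; after 16 hr with compounds and R1881 at 0.5 nM final, CellTiter-Fluor fluorescence was recorded.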

Assay [13] concerns the target Androgen receptor (Homo sapiens) (UniProt P10275). As to the kind of experiment: qHTS assay to identify small molecule antagonists of the androgen receptor (AR) signaling pathway using the MDA cell line in the presence of 0.5 nM R1881 (AID 1259243). Further: nearly all actives have a fitted effect of over 50% in size. The gist of the method:
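Reporter cells cultured without CO2 receive test chemicals, then 0.5 nM R1881 final; after 16 hr at 37C, ONE-Glo is added and light output recorded.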

Assay [14] in a line: qHTS assay to identify small molecule HDAC inhibitors (AID 1259364).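 Further: wild-type HCT-116 cells with endogenous class I/II HDAC activity; top concentration of the series differs between compounds; nearly all actives have a fitted effect of over 45% in size.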 In short, it runs like this:
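Read-out: luminescence of HDAC-Glo I/II reagent, 30 min RT, reflecting class I/II deacetylase activity in whole HCT-116 cells pre-exposed 2 h to DMSO-dissolved compounds.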

Assay [15] in a line: qHTS assay to identify small molecule HDAC inhibitors - cell viability counter screen (AID 1259365). In short, it runs like this:
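Counter screen in wild-type HCT-116 cells: compounds dissolved in DMSO are pin-transferred onto overnight-plated cells and left 2hr at 37C. ATP-based CellTiter-Glo luminescence then measures viable cells.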

A short description of assay [16]: qHTS assay to identify small molecule agonists of the sonic hedgehog signaling (Shh) pathway - cell viability counter screen (AID 1259366). Further: nearly all actives have a fitted effect of over 50% in size. The gist of the method: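 Cells are plated at 2,000 per well and left 4hr at 37C, 5% CO2 before compound addition. After 23hr of treatment, CellTiter-Fluor reagent is added for 1hr at 37C and fluorescence is measured.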
A short description of assay [17]: qHTS assay to identify small molecule antagonists of the sonic hedgehog signaling (Shh) pathway - cell viability counter screen (AID 1259367). Further: nearly all actives have a fitted effect of over 55% in size. In short, it runs like this: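 NIH/3T3-derived Gli1-Luc reporter cells, 2,000/well, plated 4 hr before compound addition, then stimulated with conditioned medium for 24 hr at 37C. Viability measured in the same wells by CellTiter-Fluor fluorescence, reagent added at 23 hr for 1 hr.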

Assay [18] can be described thus: qHTS RealTime-Glo MT Cell Viability Assay in HEK293 cells - 8 hour (AID 1224887). In short, it runs like this: as §1
Assay [19] can be described thus: qHTS assay to identify small molecule phospholipidosis (PLD) inducers (AID 1259344; active means well fitted curve in the direction sought with a large enough effect; an effect the other way counts as inactive or inconclusive). The gist of the method:
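HepG2 cells, 900/well, treated with compound plus LipidTOX Red for 24 h at 37 C; amiodarone positive and DMSO negative controls. Fixed with paraformaldehyde/Hoechst, then high-content imaging scored LipidTOX pit count and integrated intensity per well and per cell.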

Assay [20] deals with Estrogen receptor (Homo sapiens) (UniProt P03372). Briefly: qHTS assay to identify small molecule antagonists of the estrogen receptor alpha (ER-alpha) signaling pathway using the BG1 cell line in the presence of 0.1 nM 17-beta-estradiol (AID 1259244). Further: nearly all actives have a fitted effect of over 50% in size. The gist of the method:
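Estradiol at 0.1 nM (final) stimulates the endogenous ER-alpha of VM7Luc4E2 cells carrying an ERE-driven luciferase; compounds are co-incubated 22 h at 37C and luciferase output quantified by luminescence.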

Androgen receptor (Homo sapiens), sequence (P10275 whole entry, looked up): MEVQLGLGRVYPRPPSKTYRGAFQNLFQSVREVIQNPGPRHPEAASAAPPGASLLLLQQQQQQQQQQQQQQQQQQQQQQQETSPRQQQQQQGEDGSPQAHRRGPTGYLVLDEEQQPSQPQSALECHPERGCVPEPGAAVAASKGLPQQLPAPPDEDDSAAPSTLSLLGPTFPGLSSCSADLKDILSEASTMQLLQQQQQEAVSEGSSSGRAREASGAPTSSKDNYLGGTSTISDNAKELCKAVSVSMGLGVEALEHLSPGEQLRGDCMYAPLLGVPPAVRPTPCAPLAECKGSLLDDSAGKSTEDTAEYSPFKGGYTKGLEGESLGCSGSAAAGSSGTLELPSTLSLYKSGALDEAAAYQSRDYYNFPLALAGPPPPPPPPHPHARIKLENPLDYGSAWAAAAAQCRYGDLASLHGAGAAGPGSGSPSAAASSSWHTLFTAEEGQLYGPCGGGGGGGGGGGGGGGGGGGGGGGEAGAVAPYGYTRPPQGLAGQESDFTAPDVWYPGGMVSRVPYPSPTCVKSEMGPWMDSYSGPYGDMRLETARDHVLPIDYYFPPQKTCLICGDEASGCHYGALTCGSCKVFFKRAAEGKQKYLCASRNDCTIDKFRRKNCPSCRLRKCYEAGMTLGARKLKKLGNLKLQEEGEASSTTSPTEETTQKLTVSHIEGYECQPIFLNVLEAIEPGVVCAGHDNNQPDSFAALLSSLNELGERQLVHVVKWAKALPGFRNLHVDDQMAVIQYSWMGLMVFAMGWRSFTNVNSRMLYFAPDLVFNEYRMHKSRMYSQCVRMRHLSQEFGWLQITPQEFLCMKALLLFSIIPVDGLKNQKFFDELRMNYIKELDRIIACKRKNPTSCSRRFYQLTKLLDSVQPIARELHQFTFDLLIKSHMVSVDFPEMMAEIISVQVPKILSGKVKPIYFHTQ
Estrogen receptor (Homo sapiens), sequence (P03372 whole entry, looked up): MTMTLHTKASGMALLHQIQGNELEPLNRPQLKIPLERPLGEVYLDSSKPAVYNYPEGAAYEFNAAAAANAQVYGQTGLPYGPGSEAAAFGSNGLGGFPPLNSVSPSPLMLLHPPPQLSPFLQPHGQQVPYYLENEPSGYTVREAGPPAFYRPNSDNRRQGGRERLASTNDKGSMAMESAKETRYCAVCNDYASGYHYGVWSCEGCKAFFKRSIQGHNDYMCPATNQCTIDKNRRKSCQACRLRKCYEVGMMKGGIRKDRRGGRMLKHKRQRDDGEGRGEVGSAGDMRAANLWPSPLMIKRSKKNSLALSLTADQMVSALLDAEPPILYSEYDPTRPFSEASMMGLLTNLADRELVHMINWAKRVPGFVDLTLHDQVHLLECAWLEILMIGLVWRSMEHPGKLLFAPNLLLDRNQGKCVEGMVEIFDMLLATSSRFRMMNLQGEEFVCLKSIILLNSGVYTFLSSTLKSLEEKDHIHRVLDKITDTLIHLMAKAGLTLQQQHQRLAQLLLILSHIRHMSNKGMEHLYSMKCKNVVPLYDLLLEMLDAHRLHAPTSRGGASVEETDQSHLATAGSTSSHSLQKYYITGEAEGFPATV

`CCCCCCCC(=O)OCCCCCC`: the Potency entry in assay [1], in [2], in [3], in [4], in assay [5] and in assay [6] was “inactive” each time. The Potency entry in [8], in assay [9], in assay [10], in assay [11], in assay [12] and in [13] was “inactive” throughout. The Potency entry in [14], in [15], in [16] and in assay [17] was “inactive” throughout. Also, the Potency in assay [7] is 3.89 µM (active).
For the compound `CC(C)Cc1ccc(CC(=O)O)cc1`, the Potency entry in assay [1], in assay [6], in assay [7], in assay [18], in assay [9] and in [11] was “inactive” in each case. For the same compound, the Potency entry in assay [12], in [19], in assay [15], in [16] and in assay [17] was “inactive” each time. For the same compound, the Potency in [2] is 10.7 µM (active); in assay [3], 19 µM (active); in [4], 19 µM (active); in [5], 9.52 µM (active); in [8], 9.52 µM (active); in [10], 21.3 µM (active).
As for `C[C@@H]1C[C@H]2[C@@H]3CCC4=CC(=O)C=C[C@]4(C)[C@@]3(F)[C@@H](O)C[C@]2(C)[C@@]1(O)C(=O)COP(=O)(O)O`, the Potency entry in [1], in assay [2], in assay [3], in assay [4], in assay [5] and in assay [6] was “inactive” in each case. Also, the Potency entry in assay [7], in assay [18], in assay [8], in assay [10], in [11] and in assay [12] was “inactive” throughout. The Potency entry in [20], in [19], in assay [14], in [15], in assay [16] and in assay [17] was “inactive” throughout.
Consider `CC1CCC(C(C)CS)CC1S` (centres undefined), for which the Potency entry in assay [1], in assay [3], in [4], in assay [6], in assay [7] and in [9] was “inactive” each time. For the same compound, the Potency entry in [10], in assay [11], in [12], in [13], in assay [14] and in [15] was “inactive” in each case. Also, the Potency result in assay [16] and in assay [17] was “inactive” in each case. Besides, the Potency in assay [2], in assay [5] and in [8] was 49 µM (active) each time.
In the case of `Cc1cc([N+](=O)[O-])ccc1N`, the Potency entry in [1], in [2], in [3], in assay [4], in assay [5] and in [6] was “inactive” in each case. The Potency entry in assay [7], in assay [18], in [8], in assay [9], in [10] and in [14] was “inactive” throughout. In addition, the Potency entry in assay [15] is “inactive”.
Turning to `Cc1ccc2c(c1)CCCN2`, the Potency entry in [1], in assay [2], in [3], in assay [4], in assay [5] and in [6] was “inactive” in each case. Further, the Potency entry in [7], in assay [18], in assay [8], in [9], in assay [10] and in [11] was “inactive” each time. Moreover, the Potency result in assay [12], in [14], in assay [15], in assay [16] and in [17] was “inactive” each time.
As for `COc1cc(OC)c2ccc(=O)oc2c1`, the Potency entry in assay [1], in [2], in assay [3], in [4], in [5] and in [6] was “inactive” each time. For the same compound, the Potency result in [7], in assay [18], in [8], in [10], in [11] and in [12] was “inactive” in each case. In addition, the Potency result in assay [13], in assay [20], in assay [14], in assay [15], in assay [16] and in [17] was “inactive” throughout.
`CCSC(=O)N(CC)CC`: the Potency entry in [1], in [2], in assay [3], in assay [4], in assay [5] and in assay [6] was “inactive” each time. In addition, the Potency entry in [7], in assay [18], in assay [8], in assay [9], in assay [10] and in assay [11] was “inactive” throughout. Further, the Potency entry in assay [12], in assay [14], in assay [15], in assay [16] and in assay [17] was “inactive” each time.
